# Measured values as given in paper PMC5540273 (PLoS ONE, 2017).
# Test system: RET
# Conditions: concentration: 1 μM, replicates: in singlicate; n = 1
# 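Also: KINOMEscan kinase panel screen.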
row,SMILES,%Inh [%]
1,COc1ccc(Nc2nccc(N3CCC(NC(=O)C(C)c4ccc(Cl)cc4)CC3)n2)cc1 (stereo not drawn) [GSK1379812],38
2,CC(=O)c1c(C)c2cnc(Nc3ccc(N4CCNCC4)cn3)nc2n(C2CCCC2)c1=O,0
3,Nc1nccc(-c2c(-c3ccc(F)cc3)ncn2C2CCN(Cc3ccccc3)CC2)n1 [SB-219980],6
4,Fc1ccc(-c2nc3n(c2-c2ccncc2)CCS3)cc1 [GI98581],22
5,COc1cccc(CNC(=O)NC2CCN(c3ccnc(Nc4ccc(F)cc4)n3)C2)c1 (stereo not drawn) [GSK1379723],8
6,c1ccc(-c2ccnc3[nH]ccc23)cc1 [SB-693578],0
7,Cc1ccc(NC(=O)c2ccc(Cl)cc2)cc1-c1ccc(C(=O)Nc2ccncc2)cc1 [GSK1398467],0
8,CNCc1ccc2nc(NC(=O)c3ccc(C(C)(C)C)cc3)cn2c1,14
9,COc1ccc(-c2coc3ccc(-c4nnc(C)o4)cc23)cc1,0
10,O=C(Nc1n[nH]c2nc(-c3ccco3)c(Br)cc12)C1CCN(Cc2ccccc2)C1.O=C(O)[C@H](O)[C@@H](O)C(=O)O (stereo not drawn) [SB-742034],2
11,Cc1c(Cn2c(C)c(C)n3c(=O)cc(N4CCOCC4)nc23)cccc1C(F)(F)F [GSK2328680],4
12,COC(=O)C(NC(=O)NC1CCN(c2ccnc(Nc3ccc(F)cc3)n2)C1)c1ccccc1 (stereo not drawn) [GSK1379712],2
13,Cc1ccc(NC(=O)Nc2ccc(Cl)cc2)cc1-c1ccc(C(=O)Nc2ccncc2)cc1 [GSK1398472],6
14,Cc1ccc(-c2nc(Nc3ccncc3)c3ccccc3n2)s1 [GSK189015],13
15,CC(C)c1cc(-c2ccc3c(N)n[nH]c3c2)nc(N)n1 [GSK2250882],0
16,CC(=O)c1cccc(NC(=O)NC2CCN(c3ccnc(Nc4ccc(F)cc4)n3)C2)c1 (stereo not drawn) [GSK1379710],0
17,Cc1ccccc1Cn1ccn2c(=O)cc(N3CCOCC3)nc12 [GSK2269905],0
18,CNc1nc(-c2ccc3c(N)n[nH]c3c2)cc(N2C[C@@H](C(=O)Nc3ccccc3)CC[C@H]2C)n1 [GSK2298859],4

row,SMILES,%Inh [%]
1,Fc1ccc(-c2nc[nH]c2-c2ccncc2)cc1 [SB-217360],0
2,Cc1cccc2c(-c3ccncn3)c(-c3ccc(F)cc3)nn12 [GW515532],0
3,COc1ccc(Nc2nccc(NCCNC(=O)Nc3cc(C)ccc3C)n2)cc1 [GSK1379899],16
4,CS(=O)(=O)CCNCc1nc(-c2ccc3ncnc(Nc4ccc(OCc5ccccc5)c(Cl)c4)c3c2)cs1.Cl [GW582764],0
5,NS(=O)(=O)c1cccc(N/C=C2\C(=O)Nc3ccc(S(=O)(=O)Cc4c(Cl)cccc4Cl)cc32)c1 [GSK398099],0
6,CC(=O)c1c(C)c2cnc(Nc3ccn(C)n3)nc2n(C2CCCC2)c1=O,5
7,Cn1cncc1-c1cc2c(Nc3ccc(OCc4ccccc4)cc3)ncnc2cn1 [GW281179],5
8,COc1ccc(CSc2nnc(-c3ccc4c(c3)CCO4)o2)cc1,0
9,CN1c2ccc(-c3ccc(C(N)=O)cc3)cc2-c2[nH]ncc2S1(=O)=O,1
10,CC(C)c1ccc(O)cc1Nc1ccnc2ccc(C(F)(F)F)cc12 [GW482059],38
11,O=C(Nc1n[nH]c2nc(-c3cccs3)c(Br)cc12)C1CCCC1 [SB-743341],16
12,CS(=O)(=O)CCNCc1nc(-c2ccc3ncnc(Nc4ccc5c(cnn5Cc5ccccc5)c4)c3c2)cs1.Cl.Cl [GW569716],0
13,Cl.Cl.Cl.N#Cc1ccc(CCNc2nccc(-c3cccc(CN4CCNCC4)c3)n2)cc1 [GSK2137462],26
14,Fc1ccc(-c2nn3cccc(F)c3c2-c2ccncc2)cc1 [GW475620],98
15,COc1ccc(CSc2nnc(-c3ccc4ncsc4c3)o2)cc1C(F)(F)F,0
16,Cc1ccc(NC(=O)Nc2ccccc2F)cc1-c1ccc(C(=O)Nc2ccncc2)cc1 [GSK1398477],21
17,O=C1NC(=O)C(c2ccc(Cl)cc2)=C1Nc1cccc(Cl)c1 [SB-317651],8
18,CNc1nc(-c2ccc3c(N)n[nH]c3c2)cc(N2C[C@@H](C(=O)NC3CCCCC3)OC[C@H]2C)n1 [GSK2375584],4

# Test system: RIOK1
# Conditions: concentration: 1 μM, replicates: in singlicate; n = 1
row,SMILES,%Inh [%]
1,COc1ccc(Nc2nccc(N3CCC(NC(=O)C(C)c4ccc(Cl)cc4)CC3)n2)cc1 (stereo not drawn) [GSK1379812],24
2,CC(=O)c1c(C)c2cnc(Nc3ccc(N4CCNCC4)cn3)nc2n(C2CCCC2)c1=O,0
3,Nc1nccc(-c2c(-c3ccc(F)cc3)ncn2C2CCN(Cc3ccccc3)CC2)n1 [SB-219980],0
4,Fc1ccc(-c2nc3n(c2-c2ccncc2)CCS3)cc1 [GI98581],29
5,COc1cccc(CNC(=O)NC2CCN(c3ccnc(Nc4ccc(F)cc4)n3)C2)c1 (stereo not drawn) [GSK1379723],30
6,c1ccc(-c2ccnc3[nH]ccc23)cc1 [SB-693578],14
7,Cc1ccc(NC(=O)c2ccc(Cl)cc2)cc1-c1ccc(C(=O)Nc2ccncc2)cc1 [GSK1398467],32
8,CNCc1ccc2nc(NC(=O)c3ccc(C(C)(C)C)cc3)cn2c1,20
9,COc1ccc(-c2coc3ccc(-c4nnc(C)o4)cc23)cc1,0
10,O=C(Nc1n[nH]c2nc(-c3ccco3)c(Br)cc12)C1CCN(Cc2ccccc2)C1.O=C(O)[C@H](O)[C@@H](O)C(=O)O (stereo not drawn) [SB-742034],0
11,Cc1c(Cn2c(C)c(C)n3c(=O)cc(N4CCOCC4)nc23)cccc1C(F)(F)F [GSK2328680],11
12,COC(=O)C(NC(=O)NC1CCN(c2ccnc(Nc3ccc(F)cc3)n2)C1)c1ccccc1 (stereo not drawn) [GSK1379712],13
13,Cc1ccc(NC(=O)Nc2ccc(Cl)cc2)cc1-c1ccc(C(=O)Nc2ccncc2)cc1 [GSK1398472],31
14,Cc1ccc(-c2nc(Nc3ccncc3)c3ccccc3n2)s1 [GSK189015],45
15,CC(C)c1cc(-c2ccc3c(N)n[nH]c3c2)nc(N)n1 [GSK2250882],86
16,CC(=O)c1cccc(NC(=O)NC2CCN(c3ccnc(Nc4ccc(F)cc4)n3)C2)c1 (stereo not drawn) [GSK1379710],31
17,Cc1ccccc1Cn1ccn2c(=O)cc(N3CCOCC3)nc12 [GSK2269905],0
18,CNc1nc(-c2ccc3c(N)n[nH]c3c2)cc(N2C[C@@H](C(=O)Nc3ccccc3)CC[C@H]2C)n1 [GSK2298859],57

row,SMILES,%Inh [%]
1,Fc1ccc(-c2nc[nH]c2-c2ccncc2)cc1 [SB-217360],0
2,Cc1cccc2c(-c3ccncn3)c(-c3ccc(F)cc3)nn12 [GW515532],34
3,COc1ccc(Nc2nccc(NCCNC(=O)Nc3cc(C)ccc3C)n2)cc1 [GSK1379899],35
4,CS(=O)(=O)CCNCc1nc(-c2ccc3ncnc(Nc4ccc(OCc5ccccc5)c(Cl)c4)c3c2)cs1.Cl [GW582764],0
5,NS(=O)(=O)c1cccc(N/C=C2\C(=O)Nc3ccc(S(=O)(=O)Cc4c(Cl)cccc4Cl)cc32)c1 [GSK398099],19
6,CC(=O)c1c(C)c2cnc(Nc3ccn(C)n3)nc2n(C2CCCC2)c1=O,0
7,Cn1cncc1-c1cc2c(Nc3ccc(OCc4ccccc4)cc3)ncnc2cn1 [GW281179],27
8,COc1ccc(CSc2nnc(-c3ccc4c(c3)CCO4)o2)cc1,0
9,CN1c2ccc(-c3ccc(C(N)=O)cc3)cc2-c2[nH]ncc2S1(=O)=O,33
10,CC(C)c1ccc(O)cc1Nc1ccnc2ccc(C(F)(F)F)cc12 [GW482059],29
11,O=C(Nc1n[nH]c2nc(-c3cccs3)c(Br)cc12)C1CCCC1 [SB-743341],24
12,CS(=O)(=O)CCNCc1nc(-c2ccc3ncnc(Nc4ccc5c(cnn5Cc5ccccc5)c4)c3c2)cs1.Cl.Cl [GW569716],22
13,Cl.Cl.Cl.N#Cc1ccc(CCNc2nccc(-c3cccc(CN4CCNCC4)c3)n2)cc1 [GSK2137462],28
14,Fc1ccc(-c2nn3cccc(F)c3c2-c2ccncc2)cc1 [GW475620],30
15,COc1ccc(CSc2nnc(-c3ccc4ncsc4c3)o2)cc1C(F)(F)F,10
16,Cc1ccc(NC(=O)Nc2ccccc2F)cc1-c1ccc(C(=O)Nc2ccncc2)cc1 [GSK1398477],44
17,O=C1NC(=O)C(c2ccc(Cl)cc2)=C1Nc1cccc(Cl)c1 [SB-317651],40
18,CNc1nc(-c2ccc3c(N)n[nH]c3c2)cc(N2C[C@@H](C(=O)NC3CCCCC3)OC[C@H]2C)n1 [GSK2375584],40
